In PubChem BioAssay AID1159580 (chemical genetic matrix, 2015):
Values joined by “and” are separate entries in the source; they are usually repeats but may differ in a detail not shown here. Identical values can stand only once. Screen size: about 5,500 compounds; about 2,000 (36%) were called active. Not shown: some 18% with an inconclusive outcome. Rule as the data show it: active = normalized growth mostly below about 0.91 (no sharp cut-off); inconclusive = no clear call, values can overlap the other calls; inactive = mostly above about 0.92. Some of the results follow.

Assay: chemical genetic growth profiling, strain panel (AID 1159580);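 also: tested at 20 µM; growth read once vehicle control cultures reached saturation at 30 °C; 1 = growth at the plate median or of vehicle wells; lower values mean less growth of the strain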
Details: S. cerevisiae deletion strains, growth OD

Measured: normalized growth

COC(=O)[C@H]1[C@H]2C[C@@H]3c4[nH]c5cc(OC)ccc5c4CCN3C[C@H]2C[C@@H](OC(=O)c2cc(OC)c(OC)c(OC)c2)[C@@H]1OC
inactive: locus YAL013W, strain DEP1, stronger effect = lower value 0.994 | locus YAL021C, strain ccr4, stronger effect = lower value 0.965 | locus YAL026C, strain drs2, stronger effect = lower value 0.974 | locus YAL030W, strain snc1, stronger effect = lower value 0.981 | locus YBL061C, strain skt5, stronger effect = lower value 1 | locus YBR009C, strain hhf1, stronger effect = lower value 1.01 | locus YBR021W, strain FUR4, stronger effect = lower value 0.981 | locus YBR023C, strain chs3, stronger effect = lower value 0.979 | locus YBR171W, strain sec66, stronger effect = lower value 1 | locus YBR229C, strain ROT2, stronger effect = lower value 0.991 | locus YBR231C, strain swc5, stronger effect = lower value 0.987 | locus YBR279W, strain paf1, stronger effect = lower value 0.965 | locus YCL011C, strain gbp2, stronger effect = lower value 0.97 | locus YCL016C, strain dcc1, stronger effect = lower value 0.94 | locus YCL029C, strain bik1, stronger effect = lower value 1.03 | locus YCL069W, strain vba3, stronger effect = lower value 1.01 | locus YCR088W, strain abp1, stronger effect = lower value 0.999 | locus YDL005C, strain med2, stronger effect = lower value 0.98 | locus YDL035C, strain GPR1, stronger effect = lower value 0.979 | locus YDL040C, strain nat1, stronger effect = lower value 0.992 | locus YDL074C, strain BRE1, stronger effect = lower value 0.952 | locus YDL101C, strain DUN1, stronger effect = lower value 1.01 | locus YDL134C, strain PPH21, stronger effect = lower value 1 | locus YDL185W, strain tfp1, stronger effect = lower value 1.02 | locus YDL192W, strain arf1, stronger effect = lower value 1.03 | locus YDR001C, strain nth1, stronger effect = lower value 0.984 | locus YDR069C, strain doa4, stronger effect = lower value 0.963 | locus YDR101C, strain arx1, stronger effect = lower value 1 | locus YDR137W, strain rgp1, stronger effect = lower value 1.04 | locus YDR150W, strain NUM1, stronger effect = lower value 1 | locus YDR159W, strain sac3, stronger effect = lower value 0.968 | locus YDR162C, strain NBP2, stronger effect = lower value 0.991 | locus YDR195W, strain ref2 0.972 | locus YDR297W, strain sur2, stronger effect = lower value 0.984 | locus YDR318W, strain mcm21, stronger effect = lower value 1.01 | locus YDR334W, strain swr1, stronger effect = lower value 0.972 | locus YDR335W, strain msn5, stronger effect = lower value 0.993 | locus YDR388W, stronger effect = lower value 1.01 | locus YDR392W, strain spt3, stronger effect = lower value 0.784 | locus YDR502C, strain sam2, stronger effect = lower value 0.996 | locus YEL003W, strain gim4, stronger effect = lower value 0.977 | locus YEL037C, strain rad23, stronger effect = lower value 1 | locus YEL061C, strain CIN8 (second series), stronger effect = lower value 0.987 | locus YEL061C, strain CIN8, stronger effect = lower value 0.999 | locus YER015W, strain faa2, stronger effect = lower value 0.97 | locus YER016W, strain bim1, stronger effect = lower value 1 | locus YER110C, stronger effect = lower value 1.02 | locus YER111C, strain swi4, stronger effect = lower value 0.996 | locus YER155C, strain BEM2 (second series), stronger effect = lower value 0.931 | locus YER155C, strain BEM2, stronger effect = lower value 1.02 | locus YER167W, strain BCK2, stronger effect = lower value 0.987 | locus YFR010W, strain ubp6, stronger effect = lower value 1.01 | locus YGL078C, strain dbp3, stronger effect = lower value 1 | locus YGL086W, strain mad1, stronger effect = lower value 0.998 | locus YGL167C, strain pmr1, stronger effect = lower value 0.991 | locus YGL173C, strain kem1, stronger effect = lower value 0.983 | locus YGL227W, strain vid30, stronger effect = lower value 0.979 | locus YGL240W, strain doc1, stronger effect = lower value 0.957 | locus YGL248W, strain PDE1, stronger effect = lower value 1 | locus YGL253W, strain hxk2, stronger effect = lower value 1.01 | locus YGR078C, strain PAC10, stronger effect = lower value 0.975 | locus YGR135W, strain pre9, stronger effect = lower value 1.03 | locus YGR229C, strain SMI1, stronger effect = lower value 0.964 | locus YGR252W, strain gcn5, stronger effect = lower value 0.929 | locus YHR013C, strain ard1, stronger effect = lower value 0.92 | locus YHR027C, strain rpn1, stronger effect = lower value 0.953 | locus YHR030C, strain SLT2, stronger effect = lower value 1 and 0.982 | locus YHR079C, strain IRE1 (second series), stronger effect = lower value 1.01 | locus YHR079C, strain IRE1, stronger effect = lower value 0.978 | locus YHR094C, strain hxt1, stronger effect = lower value 1.02 | locus YHR129C, strain ARP1, stronger effect = lower value 1.01 | locus YHR142W, strain chs7, stronger effect = lower value 0.986 | locus YHR200W, strain rpn10, stronger effect = lower value 0.998 | locus YIL066C, strain RNR3, stronger effect = lower value 0.986 | locus YIL073C, strain SPO22, stronger effect = lower value 1.06 | locus YIL125W, strain kgd1, stronger effect = lower value 1 | locus YIR030C, strain dcg1, stronger effect = lower value 1.01 | locus YJL092W, strain hpr5, stronger effect = lower value 0.976 | locus YJL095W, strain BCK1 (second series), stronger effect = lower value 0.965 | locus YJL095W, strain BCK1, stronger effect = lower value 0.996 and 0.977 | locus YJL115W, strain asf1, stronger effect = lower value 0.966 | locus YJL129C, strain trk1, stronger effect = lower value 0.971 | locus YJL134W, strain LCB3, stronger effect = lower value 0.999 | locus YJL154C, strain vps35, stronger effect = lower value 0.986 | locus YJL164C, strain tpk1, stronger effect = lower value 0.988 | locus YJL166W, strain qcr8, stronger effect = lower value 0.981 | locus YJL168C, strain set2, stronger effect = lower value 1.01 | locus YJL187C, strain SWE1 (second series), stronger effect = lower value 0.999 | locus YJR043C, strain POL32, stronger effect = lower value 0.967 | locus YJR066W, strain TOR1, stronger effect = lower value 0.949 | locus YJR075W, strain HOC1, stronger effect = lower value 0.983
